About 50 (4%) of roughly 1,400 compounds were called active. A selection follows. Unmarked numbers belong to inactive results.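 The calls were made as follows: active = mean inhibition across replicates above about 26% (limit read from the data); inactive = the rest.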

In the experiment the target is Caspase-3 (Homo sapiens) (UniProt P42574). Put plainly: CASP3 blockers, validation, counterassay for UBE2N polyubiquitination inhibitor project, biochemical, one-dose (AID 488856).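 Also: plate controls were DMSO with caspase-3 for no effect and DMSO wells lacking enzyme for full effect.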 To be noted: Recombinant caspase-3, Caspase-Glo 3/7 luminescence, 60 min; at 20 µM; hits give high values.
Caspase-3 (Homo sapiens), sequence (P42574 whole entry, looked up): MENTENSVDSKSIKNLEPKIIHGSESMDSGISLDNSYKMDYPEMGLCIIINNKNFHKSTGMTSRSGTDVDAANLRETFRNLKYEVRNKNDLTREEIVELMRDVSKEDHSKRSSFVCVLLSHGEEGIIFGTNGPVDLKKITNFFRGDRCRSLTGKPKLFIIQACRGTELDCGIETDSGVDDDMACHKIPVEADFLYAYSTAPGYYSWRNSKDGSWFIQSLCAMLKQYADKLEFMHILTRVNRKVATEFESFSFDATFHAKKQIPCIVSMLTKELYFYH
One may read the inhibition as the change of the read-out against control, counted positive when it falls. Consider `Cc1ccc(N(C(=O)c2snc(C(N)=O)c2N)C(C(=O)NCC2CCCO2)c2c[nH]c3ccccc23)cc1` (stereo not drawn), for which the inhibition was 0.8%.

Take `CCN(CC(=O)NCc1cccs1)C(=O)c1cccc(S(=O)(=O)Nc2ccccc2OC)c1`: the inhibition was -1.4%.

Turning to `Cc1nc(N2CCN(c3ccccn3)CC2)c2c(C)c(C(=O)Nc3ccc(F)cc3)sc2n1`, the inhibition was -2.6%.

As for `NC(N)=N/N=C/c1ccc(OCc2ccc(Cl)cc2Cl)cc1`, the inhibition was -1.8%.

Turning to `Cc1cccc(-c2nc3ccc(C(=O)NCCN4CCN(C)CC4)cc3nc2-c2cccc(C)c2)c1`, the inhibition was -4%.

With `Cc1ccc(C(=O)N/C(=C/c2ccc(-c3cccc([N+](=O)[O-])c3)o2)C(=O)NCCCN(C)C)cc1`, the inhibition is -0.7%.

As to `CC1(C)Cc2ccccc2-c2[nH]c(=S)[nH]c(=O)c21`, the inhibition was 2.3%.

Regarding `CN(C)c1ccnc2sc3c(=O)n(Cc4ccccc4)cnc3c12`, the inhibition was -2.2%.

Consider `CN1CCN(CCCNC(=O)c2ccc(/C=C3\Oc4ccccc4N(Cc4ccc(Cl)cc4)C3=O)cc2)CC1`, for which the inhibition is -0.4%.

Turning to `Cc1c(CN2CCC(CO)(CCOc3ccccc3)CC2)[nH]c2ccc(Cl)cc12`, the inhibition is -3.8%.

Take `COc1cccc(Cn2cnc3c([N+](=O)[O-])c(C)c(C)cc32)c1`: the inhibition is -0.7%.

`Cc1ccc(NC2=C(Cl)C(=O)OC2OC(=O)c2ccccc2C)cc1` (stereo not drawn): the inhibition is 0.6%.

On to `C#CCOCCOCCOCCNc1nc(N2CCN(C(=O)[C@H](CCCCN)n3cc([C@@H](N)C(C)CC)nn3)CC2)nc(N2CCN(C(=O)[C@H](Cc3ccc(O)cc3)n3cc([C@@H](N)C(C)CC)nn3)CC2)n1` (stereo partly drawn), for which the inhibition is -3.4%.

Regarding `C#CCOCCOCCOCCNc1nc(N2CCN(C(=O)C(Cc3ccc(O)cc3)n3cc(C(N)CC(C)C)nn3)CC2)nc(N2CCN(C(=O)C(Cc3ccc(O)cc3)n3cc(C(N)C(C)CC)nn3)CC2)n1` (stereo not drawn), the inhibition was 0.7%.

Take `O=c1c2c(nc3n1CCCCC3)sc1c(O)cccc12`: the inhibition is 77.2% (active).

`CN1CCC(CN)(N2CCN(c3ccccc3)CC2)CC1`: the inhibition was -2.2%.

Consider `CCN(CC)CCC(c1cc(OC)c(OC)c(OC)c1)c1c(OC)cc(OC)c2c(-c3ccccc3)cc(=O)oc12` (stereo not drawn), for which the inhibition was -2%.

Take `COc1ccc2sc(-c3ccc(S(C)(=O)=O)cc3)c(C#Cc3cncn3C)c2c1`: the inhibition is 0.2%.

As for `CC(=O)Nc1ccc(NC(=O)c2sc3nc4c(c(-c5ccc(C)cc5)c3c2N)CCC4)cc1`, the inhibition is 4.6%.

With `CCOC(=O)[C@@H]1[C@H]2COc3cc(OC)ccc3[C@H]2N2C(=O)N(c3ccc(F)cc3)C(=O)[C@]12C`, the inhibition is 3.4%.

On to `CCCCN(C)CCCNC(=O)c1cc(-c2cccs2)nc2ccccc12`, for which the inhibition is -3.7%.

For `Cc1ccc(NC(=O)c2cnc(SCC(=O)NCC3CCCO3)n(C)c2=O)cc1` (stereo not drawn), the inhibition is 96.8% (active).

For the compound `CC(C)n1cnc2c(Nc3cccc(Cl)c3)nc(N(CCO)CCCO)nc21`, the inhibition is -1.5%.

For `CCCC[C@@H]1CN=C(N)N1CCc1cc(C(F)(F)F)cc(C(F)(F)F)c1`, the inhibition is 0.9%.

With `S=c1nc2ccccc2c2nc(-c3cccnc3)[nH]n12`, the inhibition is 16%.

As to `O=c1cc(CO)oc(C(Nc2cccc([N+](=O)[O-])c2)c2ccccn2)c1O` (stereo not drawn), the inhibition is 1.9%.

As for `CCN1CCN(CCNC(=O)c2ccc(/C=C3/Sc4ccccc4N(Cc4cccc(C)c4)C3=O)cc2)CC1`, the inhibition was 2.4%.

Turning to `CCOC(=O)N1CCN(C(=O)Cc2ccc(-n3c(=S)[nH]c4ccccc4c3=O)cc2)CC1`, the inhibition was -0.5%.

With `NC(N)=Nc1nc(-c2ccccc2)c2cc(Cl)ccc2n1`, the inhibition was -2.7%.

Consider `C=C1c2c(Cl)ccc(O)c2C(O)=C2C(=O)[C@]3(O)C(O)=C(C(N)=O)C(=O)[C@@H](N(C)C)[C@@H]3[C@@H](O)C12` (stereo partly drawn), for which the inhibition was 1.1%.

As to `COC(=O)c1cc(-c2cccs2)nc2ccccc12`, the inhibition is -2.9%.

In the case of `N#Cc1c(-c2ccc(Cl)cc2)c2c([nH]c1=S)CCCC2`, the inhibition was -1.9%.

As for `COc1ccccc1NC(=O)CSc1nnc(-c2ccoc2C)n1CCc1ccccc1`, the inhibition was -0.3%.

Regarding `CCOc1ccc(N(C(=O)c2snc(C(N)=O)c2N)C(C(=O)NCC2CCCO2)c2c[nH]c3ccccc23)cc1` (stereo not drawn), the inhibition is -4.2%.

Take `CC(=O)NC(=S)NNC(=O)c1ccc(Br)cc1`: the inhibition was 6.4%.

Regarding `CN(C)CCCN(C(=O)c1ccc(S(=O)(=O)N2CCCCCC2)cc1)c1nc2ccc(Br)cc2s1`, the inhibition is 0.1%.

Consider `COc1ccc2sc(-c3ccccc3OC)c(-c3ccc(OCCN4CCCC4)cc3)c2c1`, for which the inhibition is -2.6%.

For the compound `Cc1cccc(OCC(O)CN2CCN(CCN3C(=O)c4cccc5cccc(c45)C3=O)CC2)c1C` (stereo not drawn), the inhibition was 2.6%.

As to `CCN1C(=NCc2ccc(OC)cc2)N[C@@H](CCc2ccccc2)[C@H](C(=O)NCc2ccc(OC)cc2)[C@H]1C`, the inhibition was -3.2%.

In the case of `COc1ccc(-n2nnnc2-c2nc3ccccc3s2)cc1`, the inhibition was 85.5% (active).

Take `O=C(CCCCCN1C(=O)c2cccc3cccc(c23)C1=O)NCc1ccco1`: the inhibition was -1.7%.

With `CCOC(=O)C1=C(c2ccccc2)O/C(=C(/C(=O)OC)C(F)(F)F)S1`, the inhibition is 1.4%.

Take `C#CCOCCOCCOCCNc1nc(N2CCN(C(=O)CCCCCCCCCCNC(=O)[C@H](CCCCN)n3cc(C)nn3)CC2)nc(N2CCN(C(=O)CCCCCCCCCCNC(=O)[C@H](CO)n3cc(CCCSC)nn3)CC2)n1`: the inhibition is -3.2%.

As to `CCN(CC)CCNC(=O)c1ccc(NC(=O)c2cc(-c3ccncc3)nc3ccccc23)cc1`, the inhibition was -3.4%.

Consider `CN(C(=O)CN(CCO)CC(=O)N(C)C(C)(C)Cc1ccccc1)C(C)(C)Cc1ccccc1`, for which the inhibition is -0.1%.

With `COc1ccc(-c2sc3ccccc3c2-c2ccc(OCCN3CCOCC3)cc2)cc1`, the inhibition was 0.1%.

In the case of `Cc1ccccc1C(=O)OC1OC(=O)C(Cl)=C1Nc1ccccc1` (stereo not drawn), the inhibition was -0.3%.

In the case of `c1ccc2c(CCN3CCNC[C@H]3Cc3cccc4ccccc34)cccc2c1`, the inhibition is 5%.

(Values after PubChem BioAssay AID488856 (Sanford-Burnham Center for Chemical Genomics, 2010).)
